Measurements taken from PubChem BioAssay (Tox21).
Results filed as inconclusive are left out. A call without a number means that no potency is given here. A number with no mark means an inactive call. Calls of active or inactive are those of the source. Calls come from the whole dose curve.
Potency is the fitted concentration of half-maximal effect.

Each molecule was assayed against Retinoic acid receptor RXR-alpha (Homo sapiens) (UniProt P19793) (assay: qHTS assay to identify small molecule agonists of the RXR signaling pathway (AID 1159527; note: nearly all actives have a fitted effect of over 35% in size)). Conditions: HEK293T RXRa-UAS-bla, beta-lactamase ratio, 16 h; series mostly up to 76.8 µM.
Sequence of Retinoic acid receptor RXR-alpha (Homo sapiens) (P19793 whole entry, looked up): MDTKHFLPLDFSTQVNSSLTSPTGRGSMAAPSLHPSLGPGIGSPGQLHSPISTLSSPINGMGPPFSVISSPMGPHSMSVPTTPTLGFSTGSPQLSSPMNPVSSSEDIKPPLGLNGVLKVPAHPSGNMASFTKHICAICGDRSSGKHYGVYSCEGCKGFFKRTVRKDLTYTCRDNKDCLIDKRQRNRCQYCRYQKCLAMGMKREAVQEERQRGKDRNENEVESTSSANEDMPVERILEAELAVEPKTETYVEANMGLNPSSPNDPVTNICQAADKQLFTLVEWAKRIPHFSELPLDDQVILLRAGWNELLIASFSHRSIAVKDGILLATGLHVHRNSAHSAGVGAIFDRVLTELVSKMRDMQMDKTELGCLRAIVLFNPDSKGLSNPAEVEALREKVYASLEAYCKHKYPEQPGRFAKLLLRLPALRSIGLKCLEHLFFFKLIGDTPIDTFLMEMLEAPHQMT
Summary of the method: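 Compounds in DMSO were added to RXR-alpha-UAS-bla HEK 293T cells kept in 2% charcoal-stripped serum, and incubated 16 hr at 37 C with 5% CO2. Reporter signal came from a 2 hr B/G FRET substrate step.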
For NS(=O)(=O)c1ccccc1OC(F)(F)F, the Potency was “inactive”. For C[C@@H]1C[C@H]2[C@@H]3C[C@H](F)C4=CC(=O)C=C[C@]4(C)[C@@]3(F)[C@@H](O)C[C@]2(C)[C@@]1(O)C(=O)CO, the Potency was “inactive”. For CCOC(=O)CC#N, the Potency was “inactive”. For CC(=O)OCC(=O)[C@@]1(O)[C@H](OC(C)=O)C[C@H]2[C@@H]3CCC4=CC(=O)C=C[C@]4(C)[C@@]3(F)[C@@H](O)C[C@@]21C, the Potency was “inactive”. With C=COCCOCCOC=C the Potency was “inactive”. BrC/C=C/CBr gave an activation of 4.67% [at 15.8 µM]. In the case of CCCCCCCCCCCCC, the Potency is reported as “inactive”. For C/C=C(\C)C(=O)OCC/C=C\CC, the Potency was “inactive”. For CNC(=O)NC, the Potency was “inactive”. CC1CCC(C(C)(C)S)C(=O)C1 (configuration not stated) was tested, and the Potency was “inactive”. With O=S(=O)(O)CCO the Potency was “inactive”. For FC(F)(F)c1ccc(Cl)cc1Cl, the Potency was “inactive”. CCCCOC(=O)C(=O)OCCCC was tested, and the Potency was “inactive”. For Nc1nc(=O)n([C@@H]2O[C@H](CO)[C@@H](O)[C@@H]2F)cc1I, the Potency was “inactive”. In the case of C[C@H]1O[C@H](O[C@H]2[C@H](O)[C@@H](O)[C@@H](O[C@H]3[C@H](O)[C@@H](O)[C@H](O)O[C@@H]3CO)O[C@@H]2CO)[C@H](O)[C@@H](O)[C@@H]1N[C@H]1C=C(CO)[C@@H](O)[C@H](O)[C@H]1O, the Potency is reported as “inactive”. In the case of C=CC(C)(O)CC/C=C(\C)CC (configuration not stated), the Potency is reported as “inactive”. For O=C(O)c1c(Cl)ccc(Cl)c1Cl, the Potency was 15.5 µM (active). CC(C)COC(=O)COc1ccc(Cl)cc1Cl was tested, and the Potency was “inactive”. With CNC(=O)C(c1ccccc1)c1ccccc1 the Potency was “inactive”. In the case of Cc1nc2ccccc2c(=O)o1, the Potency is reported as “inactive”. C=C[C@@H](C)CCC=C(C)C was tested, and the Potency was “inactive”. NC(=O)NC(=O)Cc1ccccc1 was tested, and the Potency was “inactive”. With CCCCCCCCCCCCOC(C)=O the Potency was “inactive”. For c1ccccc1, the Potency was “inactive”. For NC(=O)NNC(N)=O, the Potency was “inactive”. Cc1cc(O)c2c(c1)C(=O)c1cccc(O)c1C2=O was tested, and the Potency was “inactive”. For O=C(O)c1ccccc1C(=O)OCc1ccccc1, the Potency was “inactive”.
